Assay outcomes deposited in PubChem by The Scripps Research Institute Molecular Screening Center.
Hits are enriched below; roughly 2.3% of the tested compounds scored in any of these assays.
CHO-K1 Ca ag = counter-screen for M1 agonists: effect in parental CHO-K1 cells; Fluo-8 calcium fluorescence; scaled to maximal ATP response, vehicle zero; activation, % at 3 µM; 360,000 compounds, 0.48% hits; AID 602248, 2012; in the data active = activation above about 15%;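 also: untransfected CHO-K1 host cells lacking M1 receptor as counterscreen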
CHO-K1 Ca antag = nonselective inhibitor or artifact in parental CHO-K1 cells. inhibition, % at 3 µM. ATP-induced calcium, Fluo-8 fluorescence. 360,000 compounds, 0.6% hits;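 active = inhibition above a per-plate cutoff, the plate's mean sample inhibition plus 3 SD, cut at about 24% in these data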
M1 PAM parental = nonselective calcium activators in parental CHO-K1 cells, primary screen, counter-screen for M1 PAM project, cell-based, Fluo-8 calcium fluorescence, full deck, 1536-well; activation, % at 3 µM; 360,000 compounds, 0.02% hits; ATP EC20; 0% at ATP EC20, 100% at ATP max;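 active = activation above the run cutoff, the mean activation of all test compounds plus 3 SD, cut at about 40% in these data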;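 also: peak over basal fluorescence ratio in a 140 s read after ATP addition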
CHRM1 PAM = human M1 muscarinic receptor positive allosteric modulators, primary screen, CHO-K1 cells, Fluo-8 calcium fluorescence, 1536-well; Muscarinic acetylcholine receptor M1 (Homo sapiens), P11229; CHO-K1 hM1, ACh EC20; 0% = ACh EC20, 100% = maximal ACh; activation, % at 3 µM; 360,000 compounds, 0.088% hits; in the data active = activation above about 19%, passing the limit was not always enough
Target sequence (P11229 whole entry, looked up): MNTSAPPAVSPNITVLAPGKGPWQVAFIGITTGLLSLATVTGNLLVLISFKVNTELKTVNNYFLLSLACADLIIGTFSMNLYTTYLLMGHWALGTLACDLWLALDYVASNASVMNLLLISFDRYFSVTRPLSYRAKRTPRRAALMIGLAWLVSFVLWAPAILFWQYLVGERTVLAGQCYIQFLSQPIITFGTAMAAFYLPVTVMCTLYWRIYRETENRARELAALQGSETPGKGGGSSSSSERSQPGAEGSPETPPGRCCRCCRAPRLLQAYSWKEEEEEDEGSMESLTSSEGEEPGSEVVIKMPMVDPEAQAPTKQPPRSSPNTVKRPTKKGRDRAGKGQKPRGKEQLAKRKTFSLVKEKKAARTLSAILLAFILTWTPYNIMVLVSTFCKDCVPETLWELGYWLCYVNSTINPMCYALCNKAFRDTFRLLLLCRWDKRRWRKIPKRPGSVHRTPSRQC
CHRM1 antagonist = human M1 muscarinic receptor antagonists, primary screen, CHO-K1 cells, Fluo-8 calcium fluorescence, 1536-well; CHO-K1 hM1, ACh EC80 antagonist; AID 588852, 2011; 360,000 compounds, 1.3% hits; inhibition, % at 3 µM;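 active = percent inhibition above its own plate's cutoff, namely the mean of that plate's compound wells plus 3 SD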;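 also: peak over basal fluorescence ratio during 140 s after agonist addition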
M1 ag = human M1 muscarinic receptor agonists, primary screen, Fluo-8 calcium fluorescence, CHO-K1 cells, HTS. activation, % at 3 µM. Muscarinic acetylcholine receptor M1 (Homo sapiens), P11229. 360,000 compounds, 0.33% hits. AID 588814, 2011. CHO-K1 hM1, agonist mode; 0% DMSO, 100% acetylcholine EC100;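 active = activation above the run's mean compound activation plus 3 SD, cut at about 16% in these data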;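 also: peak over basal fluorescence ratio within a 140 s kinetic read after compound addition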
Each line names hits and unclear results; the compound was inactive in the other large screens.

CCOC(=O)/C(=C/C=C1\Sc2ccccc2N1CC)C(C)=O	CHO-K1 Ca ag 18, CHO-K1 Ca antag 28, M1 ag 19
COc1ccc(CCNC(=S)c2ccccc2)cc1OC	none
N#CC1=C(N)SC(N)=C(C#N)C1CCc1ccccc1	CHO-K1 Ca antag 28.5
C[C@H]1CN([C@@H](C)CO)C(=O)CCCn2nncc2CO[C@H]1CN(C)C(=O)Nc1ccc2c(c1)OCO2	none
CCCN1C(=O)/C(=C/c2ccc(N3CCOCC3)cc2)NC1=S	CHO-K1 Ca ag 24
COc1cccc(NC(=O)N(C)C[C@H]2OCc3cnnn3CCCC(=O)N([C@H](C)CO)C[C@@H]2C)c1	none
COC(=O)c1sccc1Oc1c(Cl)cccc1[N+](=O)[O-]	none
O=c1[nH]cnc2c1ncn2-c1ccc(N(CCO)CCO)cc1	none
S=c1[nH]c2cc(Br)cnc2[nH]1	CHO-K1 Ca antag 26
Cc1cccc(C(=O)NNC(=O)C2CCN(C(=O)OC(C)(C)C)CC2)c1	none
CCCN1CCN(CCCNC(=O)c2ccc3c(Cl)c4c(nc3c2)CCCC4)CC1	CHRM1 antagonist 34.4
Cc1cc(C)n2nc(SCC(=O)NC(=O)c3ccc(OC(F)F)cc3)nc2n1	none
Cc1cc2nc(N=C(N)N)nc(C)c2cc1C	none
O=C(Nc1cc(S(=O)(=O)N2CCOCC2)ccc1Cl)C1CCC1	CHRM1 antagonist 27
Cc1cccc(C)c1-n1nnnc1C1(C)CCC(=O)N1Cc1cccc(C(F)(F)F)c1 (stereo unspecified)	none (no result: CHRM1 PAM, CHRM1 antagonist, M1 ag)
O=C1CCC(C(=O)N2CCN(c3ccccc3)CC2)CN1Cc1ccc(Cl)cc1 (stereo unspecified)	none
Cc1cccc(C)c1NC(=O)COC(=O)c1c2c(nc3ccccc13)/C(=C\c1ccc3c(c1)OCO3)CCC2	CHO-K1 Ca ag 41.0, CHO-K1 Ca antag 27.6, M1 ag 41.7
COc1ccc(NS(=O)(=O)c2ccc(NC(=S)NC(=O)C(C)C)cc2)cc1	M1 ag 19
CCN(CC1CCCN(CCc2cccc(F)c2)C1)C(=O)c1cc2ccccc2o1 (stereo unspecified)	CHRM1 antagonist 52.8
CCOc1ccc(-c2c(C(=O)N/N=C/c3ccsc3)nnn2-c2nonc2N)cc1	M1 ag 27.9
Cc1ccc(C)c(NC(=O)Cn2cc(C(=O)C3CC3)c3ccccc32)c1	CHO-K1 Ca antag 25
Cc1ccc(Nc2nc3ccccc3nc2Nc2c(C)n(C)n(-c3ccccc3)c2=O)cc1	none
O=C1N[C@@H](c2ccccc2)COC(=O)[C@@H](Cc2ccc(F)cc2)CC/C=C/C[C@H]1CC(=O)N(CCO)Cc1ccccc1	CHRM1 antagonist 28.1
CC(C)c1nnc(NC(=O)C2c3ccccc3Oc3ccccc32)s1	CHRM1 antagonist 44.6
C[C@H](NC(=O)c1nc[nH]c1C(=O)NCc1ccc(CNC(=O)OC(C)(C)C)cc1)C(=O)OCc1ccccc1	CHRM1 antagonist 45
COc1cccc(C(=O)/C=C2\Sc3ccccc3N2C)c1	CHO-K1 Ca antag 24.0
COc1ccc(CNC(C)C(=O)Nc2ccc3ccccc3c2)cc1OC (stereo unspecified)	none
Cc1nn(C)cc1CN(C)C(=O)c1cc(-c2ccccc2)nc2ccc(Br)cc12	CHRM1 antagonist 34.3
CCOc1ccc(NC(=O)CCN2CCN(S(=O)(=O)c3cc(Cl)ccc3OC)CC2)cc1	M1 PAM parental 41.3
CCCN(C(=S)Nc1ccccc1)C1CCS(=O)(=O)C1 (stereo unspecified)	none
Cc1c(C(=O)N(C)Cc2ccc(F)cc2)sc(=O)n1Cc1ccc(Cl)c(Cl)c1	none
CCOC(=O)C1=CCN(S(=O)(=O)c2ccc(Cl)cc2)C1c1ccc(C)cc1 (stereo unspecified)	CHO-K1 Ca antag 24.4
COC(=O)C[N+](C)(C)CC#Cc1ccccc1	none
CN(C)CCNC(=O)c1ccc2nc([C@@H]3O[C@H](CO)[C@H](O)[C@H](O)[C@H]3O)[nH]c2c1	none
O=C(Nc1ccc(N2CCN(c3ncccc3C(F)(F)F)CC2)nc1)c1cccs1	CHRM1 antagonist 46
CCOC(=O)c1c(C)[nH]c(C(=O)OCC(=O)NCc2ccc(OC)c(OC)c2)c1C	none
CC1COC(=C2C(=O)OCC2C)C1 (stereo unspecified)	none
CC(C)CN1Cc2ccccc2Oc2cc(Br)ccc2S1(=O)=O	M1 PAM parental 41, M1 ag 29
NC(=O)c1ccc(C(F)(F)F)n(Cc2c(Cl)cccc2Cl)c1=O	CHRM1 PAM 20
COc1cccc(NC(=O)CSc2nnc3ccc(-c4ccccn4)nn23)c1	none
N#Cc1cccc(S(=O)(=O)NCC(=O)OCC(=O)c2ccc[nH]2)c1	none
Cc1c(CCOC(=O)c2ccccc2)sc[n+]1Cc1ccccc1	CHO-K1 Ca antag 26, CHRM1 antagonist 98
O=C(c1cc(COc2ccc(F)cc2Cl)on1)N1CCSCC1	none
O=C(Nc1ccccc1)Nc1ccc(S(=O)(=O)N2CCCCC2)cc1	CHO-K1 Ca antag 24
N#Cc1nc(-c2ccccc2Cl)oc1NCC1CCCO1 (stereo unspecified)	CHO-K1 Ca antag 25
CC1(c2ccc(Cl)cc2)NC(=O)N(CC(=O)N2CCc3ccccc32)C1=O (stereo unspecified)	CHO-K1 Ca ag 18.9, M1 ag 38.8
CC(=O)N1CCCc2cc(S(=O)(=O)N3CCCC(C(=O)N4CCN(c5ccccc5)CC4)C3)ccc21 (stereo unspecified)	CHO-K1 Ca ag 16
COc1ccc(Cc2nnc(NC(=O)CSc3ccc(C)cc3)s2)cc1OC	CHO-K1 Ca ag 49, M1 PAM parental 42, M1 ag 61
COC(=O)C1CC(O)CN1C(=O)Nc1cccc(C(F)(F)F)c1 (stereo unspecified)	CHO-K1 Ca antag 29
NS(=O)(=O)c1ccc(NC(=O)Nc2ccc(Cl)cc2)cc1	CHO-K1 Ca antag 27.8
O=C(CSc1n[nH]c(-c2ccccc2)n1)N1CCOCC1	none
C=CCc1cc(Cl)ccc1OCCCNC(C)CC (stereo unspecified)	CHRM1 antagonist 24
COCCNC(=O)c1cccc(Nc2nc(-c3ccccc3)c3cc(Cl)ccc3n2)c1	none
CCCC[n+]1ccn(-c2nc3ccccc3nc2[N-]S(=O)(=O)c2ccc(C)cc2)c1	none
O=C(NCc1c(Cl)cccc1Cl)c1[nH]c(C(F)(F)F)nc1-c1ccccc1	none
